SMILES strings stand for the structures. Results filed as inconclusive are left out. Calls of active or inactive are those of the source. The call rests on the fitted dose curve.

Chain of Polyunsaturated fatty acid lipoxygenase ALOX15 (Homo sapiens) (P16050 whole entry, looked up): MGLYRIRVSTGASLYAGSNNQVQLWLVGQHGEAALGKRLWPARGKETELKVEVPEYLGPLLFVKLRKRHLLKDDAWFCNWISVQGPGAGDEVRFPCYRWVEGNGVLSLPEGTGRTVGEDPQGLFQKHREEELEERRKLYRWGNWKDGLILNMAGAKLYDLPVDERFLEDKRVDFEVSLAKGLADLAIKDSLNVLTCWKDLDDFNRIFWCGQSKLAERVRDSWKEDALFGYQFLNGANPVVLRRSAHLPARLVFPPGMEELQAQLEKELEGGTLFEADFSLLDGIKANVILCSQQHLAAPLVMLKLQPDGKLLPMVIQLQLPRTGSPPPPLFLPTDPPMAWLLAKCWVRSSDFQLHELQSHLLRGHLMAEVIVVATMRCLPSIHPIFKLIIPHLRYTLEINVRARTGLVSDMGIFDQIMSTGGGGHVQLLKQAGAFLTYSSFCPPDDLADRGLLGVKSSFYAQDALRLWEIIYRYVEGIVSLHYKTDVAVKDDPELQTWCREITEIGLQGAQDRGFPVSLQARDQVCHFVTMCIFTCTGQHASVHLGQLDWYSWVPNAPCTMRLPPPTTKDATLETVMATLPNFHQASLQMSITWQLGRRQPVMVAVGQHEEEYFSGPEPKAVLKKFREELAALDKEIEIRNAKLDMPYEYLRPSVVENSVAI

This test concerns the target Polyunsaturated fatty acid lipoxygenase ALOX15 (Homo sapiens) (UniProt P16050). Briefly: Inhibitors of 12-hLO (12-human lipoxygenase): 15hLO-1 Cuvette-Based Inhibition Counterscreen Assay for 12hLO Followup Compounds. The settings on record: purified 15hLO-1, UV 234 nm product formation. As for the experimental part:
Human lipoxygenase 15hLO-1 is a member of the closely related lipoxygenase family of enzymes which catalyze the site-specific oxidation of arachidonic acid to various hormone precursor molecules and as such is a candidate for drug development in a variety of disease areas, such as cancer and inflammation. The enzyme activity of 15hLO-1 was determined by a direct measurement of product formation by monitoring the absorbance at 234 nm in a 2 mL cuvette. IC50 values of inhibitors were obtained by measuring the enzymatic rate at a variety of concentrations (Carroll et al, Segraves et al). A purified preparation of human 15hLO-1 was supplied by Professor Ted Holman, University of California, Santa Cruz. This assay was run against 12hLO followup compounds with the goal of identifying selective 12hLO inhibitors. Assay Provider: Holman, T.R., University of California, Santa Cruz Screening Center PI: Austin, Christopher P. Screening Center: NIH Chemical Genomics Center
For control experiments, 2 mL of substrate buffer (10 uM arachidonic acid / 25 mM HEPES / 0.01% (v/v) Triton X-100, pH 8.0) was aliquoted in a cuvette with a magnetic stir bar. After equilibrium was ensured, an aliquot of inhibitor solvent was added (DMSO), and equilibrium was once again assured. The reaction was started by adding enzyme to the cuvette and the reaction was followed until completed. The inhibition experiments were performed as above, except the actual inhibitory compound was added instead of vehicle. To achieve an IC50, typically 5 concentrations of the inhibitor were studied. If the inhibitor concentration was constant, then five different reaction volumes were used. Step \ Parameter \ Value \ Description 1; UV-Vis; 234 nm; Equilibration 2; Reagent; 2 mL; Substrate buffer 3; UV-Vis; 234 nm; Equilibration 4; Reagent; varies; Compound 5; UV-Vis; 234 nm; Equilibration 6; Reagent; 50-200 nM; Enzyme 12-hLO 7; UV-Vis; 234 nm; Enzymatic reaction Step \ Notes 1; Blank cuvette to air. 2; 10 uM AA, 25 mM HEPES, 0.01% Triton X-100, pH 8. 3; No change in absorbance ensured. 4; Compound vehicle or compound in various concentrations depending on potency. 5; No change in absorbance ensured. 6; Enzyme concentration to achieve reaction rate between 0.02 and 0.04 AU/s. 7; Enzymatic reaction visualized until completion.
On the technique in general: Counterscreens check selectivity or assay interference.
In the case of `CCc1cc(-c2[nH]ncc2-c2ccc3c(c2)OCO3)c(O)cc1O`, the Potency was 4.01 µM (active). Still for that read-out and setting: in the case of `Cc1ccc(C(=O)/C=C/c2c[nH]c3ccccc23)cc1` it was 20.6 µM (active). As for `COc1ccc(C(Nc2ccccn2)c2c(NC(=O)c3ccco3)sc(C)c2C)cc1` (stereo not given), the Potency is 62.7 µM (active). Take `COc1ccc(NC2=NCC(Cc3ccc(Br)cc3)S2)cc1` (stereo not given): the Potency is 8.89 µM (active). Still for that read-out and setting: with `CCCOC(=O)c1ccc(Oc2c(-c3ccc(O)cc3O)n[nH]c2C)cc1` the figure was 6.81 µM (active); with `Cc1oc2c(O)c(O)ccc2c(=O)c1-c1cnn(-c2ccccc2)c1`, 18.9 µM (active); with `COc1ccc(-c2n[nH]c(C)c2-c2ccc(Cl)cc2)c(O)c1`, 3.51 µM (active). On the same count and under the same terms, in the case of `O=S(=O)(Nc1ccc(O)c(Sc2nc3ccccc3s2)c1)c1ccc(Cl)cc1` it was 12.6 µM (active).

Turning to `COc1ccc(C(=O)Nc2cc(C(=O)c3ccccc3)c(C)oc2=O)cc1`, the call was inactive. In the case of `COc1ccc(-c2n[nH]c(C(F)(F)F)c2-c2cc3ccccc3o2)c(O)c1`, the Potency was 6.5 µM (active). With `CCOc1ccc(-c2[nH]ncc2Oc2cccc(OC)c2)c(O)c1`, the Potency is 2.96 µM (active).

As for `O=C(NC(=S)Nc1ccccc1N1CCCC1)c1ccc([N+](=O)[O-])cc1`, the outcome was inactive.

`CCCOC(=O)c1ccc(Oc2cn[nH]c2-c2ccc(OC)cc2O)cc1`: the Potency is 13.1 µM (active). `COc1cccc(-c2cnc(NCc3cc(Cl)ccc3O)n2C)c1`: the Potency is 32.9 µM (active). On to `Oc1ccc(CN2CCCc3ccccc32)c2cccnc12`, for which the Potency is 81.3 µM (active).
